ELG1 repair inh: blocks ELG1-dependent DNA repair in HEK293T cells; 330,000 tested, 2.3% active; Potency, µM (doses to about 46.1 µM), usual class: inhibitors; AID 504467; HEK293T ELG1-luciferase reporter, luminescence, 16 h; DNA damage induced by 5-fluorouridine; note: nearly all actives have a fitted effect of over 55% in size
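In this reporter screen, reduction of luminescence relative to DMSO vehicle indicated activity. Compounds and 5-fluorouridine were added together to 2,000 cells per well, incubated for 16 hr at 37 °C, then developed with ONE-Glo.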
Giardia kill: Giardia lamblia killing; Giardia lamblia trophozoite viability; activity change, % at 7.66 µM, hits read low; 340,000 tested, 0.15% active; AID 540267; in the data active = activity change below about -80%; inconclusive = between about -30% and that limit;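 note: parasites exposed to compound for two days anaerobically before the ATP read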
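Giardia trophozoites, 100 cells per well, were exposed to compounds for 48 hrs at 37 deg C under anaerobic conditions; viability was then read as ATP content by bioluminescence after 15-30 min at room temperature.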
TRPV1 potentiator: human TRPV1 potentiation; Q8NER1; AID 540277; potentiation, % at 8.33 µM; TRPV1-expressing cells, Fluo-8 calcium influx, capsaicin EC20 potentiation; 320,000 tested, 0.02% active; in the data active = potentiation above about 80%; inconclusive = between about 30% and that limit
Target sequence (Q8NER1 whole entry, looked up): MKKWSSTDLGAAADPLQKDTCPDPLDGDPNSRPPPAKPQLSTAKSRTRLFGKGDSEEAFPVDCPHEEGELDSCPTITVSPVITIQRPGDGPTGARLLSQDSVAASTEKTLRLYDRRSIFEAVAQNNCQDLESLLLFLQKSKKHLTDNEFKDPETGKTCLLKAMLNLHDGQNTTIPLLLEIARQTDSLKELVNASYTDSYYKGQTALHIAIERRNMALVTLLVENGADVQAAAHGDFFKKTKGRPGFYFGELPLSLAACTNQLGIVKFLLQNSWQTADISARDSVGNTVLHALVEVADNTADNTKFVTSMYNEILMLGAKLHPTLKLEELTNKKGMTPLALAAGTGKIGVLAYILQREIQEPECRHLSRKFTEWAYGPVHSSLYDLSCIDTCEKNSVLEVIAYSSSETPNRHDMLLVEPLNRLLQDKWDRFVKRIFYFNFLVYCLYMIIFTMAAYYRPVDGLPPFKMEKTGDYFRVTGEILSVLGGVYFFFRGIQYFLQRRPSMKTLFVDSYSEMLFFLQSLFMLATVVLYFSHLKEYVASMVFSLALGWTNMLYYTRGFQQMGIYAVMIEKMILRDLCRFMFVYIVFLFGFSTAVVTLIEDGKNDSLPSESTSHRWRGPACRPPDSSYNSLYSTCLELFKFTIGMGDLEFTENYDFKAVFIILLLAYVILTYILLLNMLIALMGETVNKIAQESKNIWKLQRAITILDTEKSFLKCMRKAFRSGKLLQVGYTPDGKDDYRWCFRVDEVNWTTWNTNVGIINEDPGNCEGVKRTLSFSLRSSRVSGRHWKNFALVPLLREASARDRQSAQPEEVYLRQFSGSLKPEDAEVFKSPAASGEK
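Cells expressing TRPV1 were dye-loaded with Fluo-8 and read kinetically: 10 s baseline, 3 min after compound (agonist portion), then 2 min after EC20 capsaicin (allosteric enhancer portion). Calcium-bound dye fluorescence at 480/520 nm.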
FUS yeast rescue: suppressors of FUS proteinopathy in yeast. S. cerevisiae FUS-expressing, growth rescue, OD600, 24 h. Potency, µM (doses to about 76.6 µM), actives largely listed as activators. 390,000 tested, 0.24% active; note: nearly all actives have a fitted effect of over 55% in size
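Quantitative HTS measuring growth restoration of FUS-toxic yeast. Galactose-induced cells (OD 0.005) were exposed 24hr at 30C to compounds at several concentrations, then absorbance at 600 nm was recorded.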
TRPV1 ag: activates the human vanilloid receptor TRPV1; AID 540275; TRPV1-expressing cells, Fluo-8 calcium influx, agonist mode; Q8NER1; 320,000 tested, 0.19% active; activation, % at 8.33 µM; in the data active = activation above about 80%; inconclusive = between about 30% and that limit
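TRPV1-expressing cells were cultured overnight at 35.5C and loaded with Fluo-8 calcium dye for 40 to 90 min at room temperature. After a 10 s baseline, compound was added and calcium influx was read kinetically for 3 min (ex 480/em 520 nm).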
Hits are given with their value. Sampled rows, rich in hits. Any-hit rate of the full collection: about 2.3%. Unless noted, calls come from the whole dose curve; as a rule, active = well fitted curve in the direction sought with a large enough effect; inconclusive = small, poorly fitted or top-dose-only effect, or another doubt; inactive = no such curve, though single readings can be large; an effect the other way counts as inactive or inconclusive.

`COc1ccc(S(=O)(=O)N2CCOCC2)cc1NC(=O)COC(=O)c1ccc([N+](=O)[O-])s1` gave ELG1 repair inh 23.1µM and Giardia kill inactive.
`CCOC(=O)c1nnc2c(-c3ccc(Cl)cc3)c(C)nn2c1C` gave FUS yeast rescue inactive.
COC(=O)CSc1ncnc2c1cnn2Cc1ccccc1 was read as ELG1 repair inh inactive, Giardia kill inactive, TRPV1 potentiator inactive, FUS yeast rescue inactive and TRPV1 ag inactive.
Screening O=C(Nc1ccc(C(=O)N2CCOCC2)cc1)c1cc(-c2cccnc2)nc2ccc(Br)cc12 returned ELG1 repair inh 9.2µM, Giardia kill inactive, TRPV1 potentiator inactive, FUS yeast rescue inactive and TRPV1 ag inactive.
Screening COc1cc(-c2csc(N3CCOCC3)n2)cc(OC)c1OC returned ELG1 repair inh inactive, Giardia kill inactive, TRPV1 potentiator inactive, FUS yeast rescue inactive and TRPV1 ag inactive.
Screening NC(=O)C1CCN(c2ncnc3c2c(-c2ccccc2)cn3-c2ccccc2)CC1 returned ELG1 repair inh 16.4µM, Giardia kill inconclusive, TRPV1 potentiator inactive, FUS yeast rescue inactive and TRPV1 ag inactive.
For O=C(Nc1cc(S(=O)(=O)N2CCOCC2)ccc1N1CCOCC1)c1ccc([N+](=O)[O-])s1 the results were ELG1 repair inh 20.6µM, Giardia kill -88.8 and FUS yeast rescue inactive.
Screening COc1ccc(C(=O)C23CC4CC(C2)CC(C(=O)c2ccc(OC)cc2)(C4)C3)cc1 returned ELG1 repair inh 5.8µM, Giardia kill inactive, TRPV1 potentiator inactive, FUS yeast rescue inactive and TRPV1 ag inactive.
Screening CCOC(=O)c1sc(NC(=O)c2cccnc2)c(C#N)c1C returned ELG1 repair inh 18µM, Giardia kill inactive, TRPV1 potentiator inactive, FUS yeast rescue inactive and TRPV1 ag inactive.
For Cc1nc(-c2ccc(S(=O)(=O)NCc3cccnc3)s2)cs1 the results were ELG1 repair inh inconclusive, Giardia kill inactive, TRPV1 potentiator inactive, FUS yeast rescue inactive and TRPV1 ag inactive.
CC(C)Oc1ccc(S(=O)(=O)N2CCOCC2)cc1NC(=O)C1=NN(c2ccccc2)C(=O)CC1 was read as ELG1 repair inh 10µM, Giardia kill inactive, TRPV1 potentiator inactive, FUS yeast rescue inconclusive and TRPV1 ag inactive.
Screening CCOC(=O)C1=CCN(S(C)(=O)=O)C1c1ccc(C)cc1 (stereo not drawn) returned FUS yeast rescue inactive.
O=C(c1ccco1)N1CCN(c2c([N+](=O)[O-])nn(-c3cccc(Cl)c3)[n+]2[O-])CC1 was read as ELG1 repair inh inconclusive, Giardia kill -86.6, TRPV1 potentiator inactive, FUS yeast rescue inactive and TRPV1 ag inactive.
`C/C(N)=C(/C#N)C(=O)CSc1nc2ccccc2c(=O)n1-c1ccc(C)c(Cl)c1` gave ELG1 repair inh 6.51µM, Giardia kill inactive, TRPV1 potentiator inactive, FUS yeast rescue inactive and TRPV1 ag inactive.
`CC(C)N1C/C(=C/c2ccsc2)C(=O)/C(=C/c2ccsc2)C1` gave ELG1 repair inh 18µM, Giardia kill inactive, TRPV1 potentiator inactive, FUS yeast rescue inactive and TRPV1 ag inactive.
CC(=O)Nc1ccc(C(=O)Nc2cccc(S(=O)(=O)N(C)c3ccccc3)c2)cc1 was read as ELG1 repair inh inconclusive, Giardia kill inactive, TRPV1 potentiator inactive, FUS yeast rescue inactive and TRPV1 ag inactive.
For Cc1ccccc1CN1C(=O)/C(=C\c2ccc(C(=O)NCCN3CCOCC3)cc2)Sc2ccccc21 the results were ELG1 repair inh inconclusive, Giardia kill inactive, TRPV1 potentiator inactive, FUS yeast rescue inconclusive and TRPV1 ag inactive.
`CCN(CC)CCOC(=O)c1ccc(N/C=C(/C#N)c2nc(-c3ccc4c(c3)OCO4)cs2)cc1` gave ELG1 repair inh inactive, Giardia kill -102.8, TRPV1 potentiator inactive, FUS yeast rescue inactive and TRPV1 ag inactive.
CC(C)(C)c1ccc(/C=C/C(=O)N2CCc3ccccc3C2)cc1 was read as ELG1 repair inh inactive, Giardia kill inactive, TRPV1 potentiator inactive, FUS yeast rescue inactive and TRPV1 ag inconclusive.
For COc1ccc(NC(=O)CN2CCN(Cc3ccccc3)S2(=O)=O)c(OC)c1 the results were FUS yeast rescue inactive.
For C[C@H](CO)N1C[C@H](C)[C@@H](CN(C)S(=O)(=O)c2cccs2)Oc2ccc(NC(=O)Nc3ccccc3)cc2C1=O the results were ELG1 repair inh 23µM, Giardia kill inactive and FUS yeast rescue inconclusive.
`COc1ccc(CCNc2nc(-c3ccc(NC(C)=O)cc3)cs2)cc1OC` gave ELG1 repair inh inconclusive, Giardia kill inactive, TRPV1 potentiator inactive, FUS yeast rescue inactive and TRPV1 ag inactive.
COc1ccc(-n2c(COc3ccccc3)nnc2SCc2nc3ccccc3[nH]2)cc1 was read as FUS yeast rescue inactive.
For O=C(CSc1nccn1Cc1ccc(Cl)cc1)NC1CCCC1 the results were FUS yeast rescue inactive.
`COc1ccccc1CNC(=O)CSc1nc(=O)[nH]c2c1CCCC2` gave FUS yeast rescue inactive.
`COc1ccc(CNC(=O)CN2N=C(c3ccc(Cl)cc3)CCC2=O)cc1` gave FUS yeast rescue inactive.
For Cc1ccc(/C=C/C(=O)N2CCc3ccccc3C2)cc1 the results were ELG1 repair inh inconclusive, Giardia kill inactive, TRPV1 potentiator inactive, FUS yeast rescue inactive and TRPV1 ag 80.4.
COc1ccc(N(C(=O)Cn2nnc(-c3ccc(F)cc3)n2)C(C)C(=O)NC2CCCC2)cc1 (stereo not drawn) was read as ELG1 repair inh inconclusive, Giardia kill inactive, TRPV1 potentiator inactive, FUS yeast rescue inconclusive and TRPV1 ag inactive.
For O=C(c1ccc(Cl)c(Cl)c1)N1CCN(c2ccccn2)CC1 the results were ELG1 repair inh inactive, Giardia kill inactive, TRPV1 potentiator inactive, FUS yeast rescue inactive and TRPV1 ag inactive.
`COc1ccccc1/C=C\C(=O)NCC(=O)N/N=C/c1ccc(O)cc1O` gave ELG1 repair inh 23.1µM, Giardia kill inactive, TRPV1 potentiator inactive, FUS yeast rescue inactive and TRPV1 ag inactive.
For O=[N+]([O-])c1ccc(/C=N/Nc2nc(N3CCCCC3)nc(N3CCCCC3)n2)cc1 the results were ELG1 repair inh inactive, Giardia kill inactive, TRPV1 potentiator inactive, FUS yeast rescue inactive and TRPV1 ag inactive.
`O=C(C1CCCN(S(=O)(=O)c2ccc(Br)s2)C1)N1CCCCCC1` (stereo not drawn) gave Giardia kill inactive, TRPV1 potentiator inactive, FUS yeast rescue inactive and TRPV1 ag inactive.
Screening COC(=O)[C@@]12C[C@@H](CC(=O)NCc3ccc(OC)c(OC)c3)C(=O)N(Cc3ccc4c(c3)OCO4)C1=CCC(C)(C)C2 returned FUS yeast rescue 13µM.
`N#CC1=C(SCC(=O)c2ccc(Br)cc2)NC2=C(C(=O)CCC2)C1c1ccco1` (stereo not drawn) gave ELG1 repair inh 13µM, Giardia kill inactive, TRPV1 potentiator inactive, FUS yeast rescue inactive and TRPV1 ag inactive.
`CCOC(=O)c1cc(-c2ccncc2)nc2c1c(C)nn2-c1ccccn1` gave ELG1 repair inh 23µM, Giardia kill inactive, TRPV1 potentiator inactive, FUS yeast rescue inactive and TRPV1 ag inactive.
